# Reference: paper PMC7862700, “An all-to-all approach to the identification of sequence-specific readers for epigenetic DNA modifications on cytosine”
# Experiments:
# Test in all cases: DAPPL (digital affinity profiling via proximity ligation, sequencing); 10 mM Tris-HCl pH 7.5, 50 mM NaCl, 1 mM DTT, 4% glycerol, room temperature, 30 min; GST-TFs on glutathione beads, 16-mer random dsDNA library, 0.1% formaldehyde crosslink after washing; high values mean tight binding
# Conditions in all cases: protein: recombinant; tags: N-terminal GST; dsDNA, one strand shown
# ETV1 = ETV1 (Homo sapiens, UniProt P50549 1-477)
# Chain of ETV1 (P50549 whole entry, the tested form may be a part): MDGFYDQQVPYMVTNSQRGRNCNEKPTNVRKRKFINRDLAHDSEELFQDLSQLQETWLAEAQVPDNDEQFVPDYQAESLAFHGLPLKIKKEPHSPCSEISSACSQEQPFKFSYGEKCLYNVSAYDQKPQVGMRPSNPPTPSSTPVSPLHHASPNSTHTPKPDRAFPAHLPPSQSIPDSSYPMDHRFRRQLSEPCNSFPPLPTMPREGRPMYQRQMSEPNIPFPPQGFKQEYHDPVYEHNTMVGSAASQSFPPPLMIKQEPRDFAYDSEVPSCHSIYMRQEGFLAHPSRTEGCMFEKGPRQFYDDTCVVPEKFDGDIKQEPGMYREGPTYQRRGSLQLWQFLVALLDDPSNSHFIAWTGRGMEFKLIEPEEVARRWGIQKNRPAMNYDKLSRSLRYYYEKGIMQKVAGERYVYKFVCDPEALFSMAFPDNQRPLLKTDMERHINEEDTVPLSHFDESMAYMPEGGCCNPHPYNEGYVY
# Outline: (§1)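 Human transcription factors were made in yeast as GST fusions, captured on glutathione beads and barcoded with DNA. With a tag-only sample included, the pool was incubated with 200 nmole of a random double-stranded 16-mer DNA library in Tris/NaCl/DTT/glycerol buffer at room temperature for 30 min, then crosslinked with 0.1% formaldehyde after washing, ligated by proximity, amplified and sequenced. For binding signal, each hexamer's read frequency for a factor is divided by its frequency for the tag-only sample.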
# ERF = target: T1, ERF (Homo sapiens, UniProt P50548 1-548)
# T1 sequence: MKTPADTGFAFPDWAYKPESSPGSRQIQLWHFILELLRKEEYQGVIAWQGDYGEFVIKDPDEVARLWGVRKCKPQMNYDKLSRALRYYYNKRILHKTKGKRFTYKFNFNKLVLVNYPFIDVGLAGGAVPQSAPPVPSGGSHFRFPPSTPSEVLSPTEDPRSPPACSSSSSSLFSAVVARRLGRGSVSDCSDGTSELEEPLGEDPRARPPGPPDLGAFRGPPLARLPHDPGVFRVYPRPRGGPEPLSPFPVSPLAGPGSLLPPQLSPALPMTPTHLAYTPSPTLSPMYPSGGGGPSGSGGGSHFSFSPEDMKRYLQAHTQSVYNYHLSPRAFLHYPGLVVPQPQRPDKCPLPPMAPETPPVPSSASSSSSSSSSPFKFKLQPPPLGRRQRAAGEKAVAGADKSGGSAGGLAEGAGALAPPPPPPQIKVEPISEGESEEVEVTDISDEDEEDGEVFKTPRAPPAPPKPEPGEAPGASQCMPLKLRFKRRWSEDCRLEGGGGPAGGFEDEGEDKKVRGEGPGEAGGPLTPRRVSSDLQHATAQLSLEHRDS
# Outline: as §1
# ETV3L = target: T2, ETV3L (Homo sapiens, UniProt Q6ZN32 1-361)
# T2 sequence: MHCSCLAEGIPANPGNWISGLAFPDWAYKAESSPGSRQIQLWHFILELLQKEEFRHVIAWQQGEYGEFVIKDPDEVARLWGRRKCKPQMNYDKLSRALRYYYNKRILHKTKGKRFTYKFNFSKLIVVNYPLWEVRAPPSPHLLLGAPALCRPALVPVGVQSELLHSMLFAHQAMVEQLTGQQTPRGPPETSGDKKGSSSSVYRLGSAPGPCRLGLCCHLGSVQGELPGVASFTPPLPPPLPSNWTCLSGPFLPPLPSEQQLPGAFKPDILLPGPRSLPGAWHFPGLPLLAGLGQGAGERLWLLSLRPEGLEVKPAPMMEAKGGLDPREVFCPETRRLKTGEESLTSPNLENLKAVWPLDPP
# Outline: as §1
# ETS2 = target: T3, ETS2 (Homo sapiens, UniProt P15036 1-469)
# T3 sequence: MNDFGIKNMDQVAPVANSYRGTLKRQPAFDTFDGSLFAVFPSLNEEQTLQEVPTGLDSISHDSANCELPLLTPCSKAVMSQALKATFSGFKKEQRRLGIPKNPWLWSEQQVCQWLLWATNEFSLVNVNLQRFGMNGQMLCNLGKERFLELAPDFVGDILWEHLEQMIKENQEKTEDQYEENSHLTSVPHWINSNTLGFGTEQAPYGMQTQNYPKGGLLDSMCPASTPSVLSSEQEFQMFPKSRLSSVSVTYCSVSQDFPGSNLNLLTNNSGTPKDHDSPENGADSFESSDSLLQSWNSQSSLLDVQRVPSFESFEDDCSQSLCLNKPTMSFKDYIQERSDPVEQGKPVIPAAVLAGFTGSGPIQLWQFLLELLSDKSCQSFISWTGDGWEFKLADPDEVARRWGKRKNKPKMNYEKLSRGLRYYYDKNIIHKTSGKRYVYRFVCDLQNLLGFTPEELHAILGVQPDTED
# Outline: as §1
# SPDEF = target: T4, SPDEF (Homo sapiens, UniProt O95238 1-335)
# T4 sequence: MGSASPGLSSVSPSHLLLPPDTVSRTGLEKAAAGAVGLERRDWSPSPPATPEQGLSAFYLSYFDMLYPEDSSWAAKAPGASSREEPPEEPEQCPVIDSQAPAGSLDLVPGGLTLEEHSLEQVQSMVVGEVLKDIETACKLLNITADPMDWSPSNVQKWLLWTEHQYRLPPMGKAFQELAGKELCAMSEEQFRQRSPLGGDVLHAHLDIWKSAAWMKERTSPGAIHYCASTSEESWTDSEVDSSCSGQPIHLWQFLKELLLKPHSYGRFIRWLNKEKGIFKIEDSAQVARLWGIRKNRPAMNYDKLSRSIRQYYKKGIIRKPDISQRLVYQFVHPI
# Outline: as §1
# ETV7 = target: T5, ETV7 (Homo sapiens, UniProt Q9Y603 1-341)
# T5 sequence: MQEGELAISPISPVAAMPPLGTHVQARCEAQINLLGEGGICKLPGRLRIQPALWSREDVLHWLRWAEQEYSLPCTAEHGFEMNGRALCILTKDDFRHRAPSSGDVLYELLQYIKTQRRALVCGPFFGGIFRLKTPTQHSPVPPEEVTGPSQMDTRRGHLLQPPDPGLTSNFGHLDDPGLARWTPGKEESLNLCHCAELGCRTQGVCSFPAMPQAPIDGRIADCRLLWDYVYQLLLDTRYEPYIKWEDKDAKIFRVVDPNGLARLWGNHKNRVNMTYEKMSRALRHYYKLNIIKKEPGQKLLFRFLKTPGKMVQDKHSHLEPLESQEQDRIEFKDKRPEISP
# Outline: as §1
# ELF5 = target: T6, ELF5 (Homo sapiens, UniProt Q9UKW6-2 1-255)
# T6 sequence: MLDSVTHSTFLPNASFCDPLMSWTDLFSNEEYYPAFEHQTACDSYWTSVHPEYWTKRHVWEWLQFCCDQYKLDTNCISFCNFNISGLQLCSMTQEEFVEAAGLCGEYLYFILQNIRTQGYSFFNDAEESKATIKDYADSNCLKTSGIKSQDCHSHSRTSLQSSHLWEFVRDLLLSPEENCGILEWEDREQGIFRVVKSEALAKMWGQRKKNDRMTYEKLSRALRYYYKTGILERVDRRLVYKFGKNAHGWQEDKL
# Outline: as §1
# ETV3 = target: T7, ETV3 (Homo sapiens, UniProt P41162-2 1-143)
# T7 sequence: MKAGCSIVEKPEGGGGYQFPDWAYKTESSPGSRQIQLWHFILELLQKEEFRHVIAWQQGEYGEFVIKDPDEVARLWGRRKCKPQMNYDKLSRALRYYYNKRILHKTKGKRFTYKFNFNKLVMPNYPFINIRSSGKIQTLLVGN
# Outline: as §1
# ETV6 = ETV6 (Homo sapiens, UniProt P41212 1-452)
# Chain of ETV6 (P41212 whole entry): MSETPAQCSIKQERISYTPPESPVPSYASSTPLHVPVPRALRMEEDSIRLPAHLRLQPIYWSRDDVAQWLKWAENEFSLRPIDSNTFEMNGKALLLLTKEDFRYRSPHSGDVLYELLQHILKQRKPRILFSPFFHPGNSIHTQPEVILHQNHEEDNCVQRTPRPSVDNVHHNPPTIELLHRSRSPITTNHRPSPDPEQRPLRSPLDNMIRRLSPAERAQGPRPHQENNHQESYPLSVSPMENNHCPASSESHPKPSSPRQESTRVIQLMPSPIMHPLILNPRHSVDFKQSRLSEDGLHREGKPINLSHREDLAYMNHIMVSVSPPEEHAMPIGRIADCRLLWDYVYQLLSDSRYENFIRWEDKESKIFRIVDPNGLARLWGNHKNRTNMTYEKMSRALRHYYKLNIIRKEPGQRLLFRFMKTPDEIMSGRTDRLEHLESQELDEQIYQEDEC
# Outline: as §1
sequence,measurement,setting,value
TTATCG,binding signal,ETV1,"1.2 fold enrichment (6-mer frequency, TF over GST control)"
same,binding signal,ERF,"1.2 fold enrichment (6-mer frequency, TF over GST control)"
same,binding signal,ETV3L,"1.32 fold enrichment (6-mer frequency, TF over GST control)"
same,binding signal,ETS2,"1.2 fold enrichment (6-mer frequency, TF over GST control)"
same,binding signal,SPDEF,"1.16 fold enrichment (6-mer frequency, TF over GST control)"
same,binding signal,ETV7,"1.02 fold enrichment (6-mer frequency, TF over GST control)"
same,binding signal,ELF5,"1.25 fold enrichment (6-mer frequency, TF over GST control)"
same,binding signal,ETV3,"1.22 fold enrichment (6-mer frequency, TF over GST control)"
same,binding signal,ETV6,"1.27 fold enrichment (6-mer frequency, TF over GST control)"
